Consider 8 compounds from PubChem BioAssay (Tox21).

Test [1] in a line: Nuclear factor erythroid 2-related factor 2/antioxidant responsive element (Nrf2/ARE) small molecule agonists: luciferase reporter gene qHTS assay in human keratinocytes (AID 1919969). Further: nearly all actives have a fitted effect of over 35% in size. Further: potency means the concentration at half of the fitted maximal effect. As to conditions: KeratinoSens HaCaT ARE-luciferase, luminescence, 24 h; series mostly up to 92.4 µM.
For test [2], the target named is Gonadotropin-releasing hormone receptor (Homo sapiens) (UniProt P30968). The experiment in a line: Human gonadotropin-releasing hormone receptor (GnRHR) small molecule agonists, calcium flux assay in GnRHR-HEK293 cells (AID 1920063). Further: nearly all actives have a fitted effect of over 35% in size. Further: potency means the concentration at half of the fitted maximal effect. As to conditions: calcium flux fluorescence, agonist mode; series mostly up to 57.6 µM. In short, it runs like this: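 Fluorescence kinetics (480 nm excitation, 540 nm emission; 3 min, 1 s steps) report calcium mobilisation in human GnRHR-HEK293 cells in agonist mode. Dye incubation: 1 h, 37 C.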
Chain of Gonadotropin-releasing hormone receptor (Homo sapiens) (P30968 whole entry, looked up): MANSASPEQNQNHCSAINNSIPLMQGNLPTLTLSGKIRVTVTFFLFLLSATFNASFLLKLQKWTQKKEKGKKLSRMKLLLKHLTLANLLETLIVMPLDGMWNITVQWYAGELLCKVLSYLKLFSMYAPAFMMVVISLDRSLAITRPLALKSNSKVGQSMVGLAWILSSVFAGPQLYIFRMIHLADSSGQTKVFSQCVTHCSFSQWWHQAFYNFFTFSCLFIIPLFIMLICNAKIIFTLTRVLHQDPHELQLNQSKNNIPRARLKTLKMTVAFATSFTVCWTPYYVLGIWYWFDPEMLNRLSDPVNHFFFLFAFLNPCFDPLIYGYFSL
Background: Calcium flux is commonly read through the fluorescence of an indicator in the cells.

The target in test [3] is KiSS-1 receptor (Homo sapiens) (UniProt Q969F8). The experiment in a line: Human kisspeptin (KISS1R) small molecule agonists, calcium flux assay in KISS1R-HEK293 cells (AID 1920064; active means well fitted activation curve with a large enough effect in the repeat runs; further: potency means the concentration at half of the fitted maximal effect). The note with it: KISS1R-HEK293, calcium flux fluorescence, agonist; series mostly up to 76.8 µM. In short, it runs like this: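 Measures KISS1R agonism through calcium-sensitive dye fluorescence in stably transfected HEK293 cells, read for 3 min after pin-tool compound delivery; 15-point titrations in triplicate.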
Chain of KiSS-1 receptor (Homo sapiens) (Q969F8 whole entry, looked up): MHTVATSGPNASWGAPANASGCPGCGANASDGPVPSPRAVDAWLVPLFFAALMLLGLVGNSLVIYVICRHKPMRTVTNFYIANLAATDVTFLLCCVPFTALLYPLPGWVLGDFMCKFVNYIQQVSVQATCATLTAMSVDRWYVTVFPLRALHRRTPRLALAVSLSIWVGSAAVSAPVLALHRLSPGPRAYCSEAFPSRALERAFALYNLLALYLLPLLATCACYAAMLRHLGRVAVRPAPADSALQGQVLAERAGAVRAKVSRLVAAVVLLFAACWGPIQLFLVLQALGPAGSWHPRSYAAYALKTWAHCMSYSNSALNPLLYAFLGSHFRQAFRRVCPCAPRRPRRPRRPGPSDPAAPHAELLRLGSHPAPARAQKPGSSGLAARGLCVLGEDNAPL

Test [4] in a line: G protein-coupled receptor (GPCR) small molecule agonists, calcium flux assay: HEK293 wild type cell line counter screen (AID 1920065). Further: potency means the concentration at half of the fitted maximal effect. As to conditions: HEK293 WT calcium flux, fluorescence, agonist mode; series mostly up to 57.6 µM. In short, it runs like this: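 Readout: fluorescence at 480 nm excitation/540 nm emission, sampled at 1 s intervals for 3 min. Cells had been cultured 18 h, then dye-loaded 1 h at 37 C before compound or ATP addition.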

Test [5] is described as follows: p53 small molecule agonists, cell-based qHTS assay with rat liver microsomes (AID 1963578). As to conditions: HCT-116 p53RE-bla, beta-lactamase ratio, 16 h; series mostly up to 66 µM. An outline of the steps: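 Each plate received p53RE-bla cells, then compound, then rat liver microsomes and NADPH (both 0.5 mg/mL final). Plates were held 16 h at 37 C, and beta-lactamase activity was detected with LiveBLAzer over 2 h.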
Background: In qHTS, concentration-response curves come from the screen itself.

Test [6] can be described thus: p53 small molecule agonists, cell-based qHTS assay with rat liver microsomes: qHTS cell viability counter screen (AID 1963580). Further: nearly all actives have a fitted effect of over 45% in size. The note with it: p53RE-bla HCT-116 + rat microsomes, ATP viability, 16 h; series mostly up to 66 µM. In short, it runs like this:
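Viability is assessed in parallel with the p53 reporter read: HCT-116 p53RE-bla cells receive compounds plus rat microsomes and NADPH (0.5 mg/mL final apiece), incubate 16 h at 37 C, and then CellTiter-Glo luminescence is recorded.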

Test [7] can be described thus: p53 small molecule agonists, cell-based qHTS assay: qHTS cell viability counter screen (AID 1963581). Further: nearly all actives have a fitted effect of over 45% in size. The note with it: p53RE-bla HCT-116 viability, ATP luminescence, 16 h; series mostly up to 66 µM. An outline of the steps: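 In the same plates used for the p53 bla reporter, HCT-116 cells given compounds for 16 h at 37 C received CellTiter-Glo; luminescence was recorded 30 min later at room temperature.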

Test [8] can be described thus: p53 small molecule agonists, cell-based qHTS assay (AID 1963582; active means well fitted activation curve with a large enough effect in the signal ratio in the repeat runs, not every such curve was filed as active; the % refers to the signal ratio). As to conditions: HCT-116 p53RE-bla reporter, beta-lactamase FRET ratio, 16 h; series mostly up to 66 µM. An outline of the steps:
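Compounds are pin-transferred in DMSO onto p53RE-bla cells and incubated 16 h at 37 C. The B/G FRET beta-lactamase substrate is then applied for 2 h at RT and fluorescence recorded.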

The target of test [9] is 5-hydroxytryptamine receptor 2A (Homo sapiens) (UniProt P28223). The experiment in a line: 5-hydroxytryptamine receptor 2A (HTR2A) small molecule antagonists, cell-based qHTS assay (AID 1963586). Further: nearly all actives have a fitted effect of over 45% in size. As to conditions: HTR2A-CHO cells, DOI-induced calcium flux, fluorescence; series mostly up to 61.5 µM. An outline of the steps:
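Antagonist-mode intracellular calcium assay: DOI (4 nM) added after 5 min compound pre-incubation at room temperature to dye-loaded HTR2A-CHO cells. Fluorescence followed for 3 min, sampled every second.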

For test [10] the target is unchanged. The experiment in a line: 5-hydroxytryptamine receptor 2A (HTR2A) small molecule agonists, cell-based qHTS assay (AID 1963587). Further: nearly all actives have a fitted effect of over 30% in size. Further: potency means the concentration at half of the fitted maximal effect. The note with it: HTR2A-CHO cells, calcium flux fluorescence, agonist mode; series mostly up to 76.8 µM. An outline of the steps: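 CHO cells stably expressing human HTR2A, plated 18 h, loaded with calcium dye 1 h at 37 C. Agonist mode: compounds added and intracellular calcium fluorescence recorded kinetically for 2 min at 1 sec intervals.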

Test [11] addresses Muscarinic acetylcholine receptor M1 (Homo sapiens) (UniProt P11229). The experiment in a line: Cholinergic receptor muscarinic 1 (CHRM1) small molecule antagonists, cell-based qHTS assay (AID 1963588). Further: nearly all actives have a fitted effect of over 40% in size. As to conditions: CHRM1-CHO antagonist mode, calcium flux fluorescence; series mostly up to 61.5 µM. In short, it runs like this:
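CHRM1-CHO calcium-flux assay, antagonist mode. Cells were seeded 18 h, dye-loaded 1 h at 37 C and given compound for 5 min at RT, then acetylcholine was added at 50nM. FDSS fluorescence was read 3 min; 15 concentrations, three runs.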

For test [12] the target is unchanged. The experiment in a line: Cholinergic receptor muscarinic 1 (CHRM1) small molecule agonists, cell-based qHTS assay (AID 1963589). Further: nearly all actives have a fitted effect of over 35% in size. Further: potency means the concentration at half of the fitted maximal effect. As to conditions: CHRM1-CHO cells, agonist mode, calcium flux fluorescence; series mostly up to 76.8 µM. An outline of the steps:
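Each compound was tested at 15 concentrations across three independent runs on dye-loaded CHO cells stably expressing human CHRM1, reading intracellular calcium fluorescence kinetically at 1 sec intervals.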

Test [13] can be described thus: cAMP Responsive Elements (CRE) small molecule agonists, cell-based qHTS assay (AID 1963590). As to conditions: CRE-bla HEK293T, beta-lactamase FRET ratio, 3 h; series mostly up to 92.4 µM. An outline of the steps:
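Cell line: CRE-bla HEK 293T; medium DMEM/10% dialyzed FBS/0.1 mM NEAA/1 mM pyruvate/25 mM HEPES; 3 h compound exposure; beta-lactamase FRET readout after 2 h substrate loading at RT.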

Test [14] concerns the target Beta-2 adrenergic receptor (Homo sapiens) (UniProt P07550). The experiment in a line: Adrenergic beta2 receptor (ADRB2) small molecule antagonists, cell-based qHTS assay (AID 1963592). Further: nearly all actives have a fitted effect of over 50% in size. Further: potency means the concentration at half of the fitted maximal effect. The note with it: CHO-ADRB2 cells, isoproterenol-stimulated cAMP HTRF ratio, 0.5 h; series mostly up to 92.4 µM. In short, it runs like this:
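Cells (CHO, stable ADRB2 overexpression) incubated 18-20hr at 37C; compounds added from DMSO; agonist mix (1nM isoproterenol, 100uM IBMX, 25uM Ro-20-1724) added; 0.5hr RT; d2-cAMP and anti-cAMP-cryptate added; 1hr RT; 665/615 nm read.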

Test [15] has as its target D(2) dopamine receptor (Homo sapiens) (UniProt P14416). The experiment in a line: Dopamine D2 receptor (DRD2) small molecule agonists, cell-based qHTS assay (AID 1963594). Further: nearly all actives have a fitted effect of over 35% in size. Further: potency means the concentration at half of the fitted maximal effect. The note with it: HEK293-DRD2 cAMP HTRF, agonist mode, 30 min; series mostly up to 92.4 µM. In short, it runs like this: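 HEK293 cells stably expressing human DRD2, pre-treated with PDE inhibitor Ro20-1724 (0.1 mM final) and compound 10 min at room temperature, then stimulated with NKH477 (200nM […]) for 30 min. cAMP read by HTRF (665/620 nm).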

Test [16] shares this target. The experiment in a line: Dopamine D2 receptor (DRD2) small molecule antagonists, cell-based qHTS assay (AID 1963595; active means well fitted inhibition curve with a large enough effect in the signal ratio in the repeat runs, with a control signal flat; the % refers to the signal ratio). As to conditions: HEK293-DRD2 cAMP HTRF antagonist mode; series mostly up to 92.4 µM. In short, it runs like this:
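DRD2-HEK293; 0.1 mM Ro20-1724; cpd 10 min RT; NKH477 200 nM + quinpirole 12 nM, 30 min RT; HTRF cAMP (cAMP-d2/anti-cAMP cryptate), 665/620 nm ratio after 1 h.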

Test [17] is described as follows: p53 small molecule agonists, cell-based qHTS assay with human liver microsomes: qHTS cell viability counter screen (AID 1963579). Further: nearly all actives have a fitted effect of over 45% in size. As to conditions: p53RE-bla HCT-116 viability, ATP luminescence, 16 h, HLM; series mostly up to 66 µM. An outline of the steps:
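Tox21 library compounds, delivered from DMSO stocks, were tested on p53RE-bla cells together with 0.5 mg/mL human liver microsomes and 0.5 mg/mL NADPH (final) over 16 h at 37 C; CellTiter-Glo luminescence served as the cytotoxicity measure.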

Test [18] in a line: cAMP Responsive Elements (CRE) small molecule antagonists, cell-based qHTS assay (AID 1963591; active means well fitted inhibition curve with a large enough effect in the signal ratio in the repeat runs, not every such curve was filed as active; the % refers to the signal ratio). As to conditions: CRE-bla HEK293T, beta-lactamase FRET ratio; series mostly up to 92.4 µM. An outline of the steps:
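Inhibition of NKH477-driven (0.25 uM final) CRE-beta-lactamase signal in HEK293T cells, 3 h compound exposure at 37 °C, detected by FRET substrate fluorescence.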

Test [19] addresses Beta-2 adrenergic receptor (Homo sapiens) (UniProt P07550). The experiment in a line: Adrenergic beta2 receptor (ADRB2) small molecule agonists, cell-based qHTS assay (AID 1963593).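 Further: CHO cells stably overexpressing human ADRB2.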 The note with it: CHO-ADRB2 cells, cAMP HTRF, 30 min; series mostly up to 92.4 µM. An outline of the steps: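 CHO cells stably over-expressing ADRB2 were plated overnight at 37C, then dosed with compounds plus a stimulation mix containing 100uM IBMX and 25uM Ro-20-1724 for 0.5hr at room temperature. cAMP was measured by HTRF competition, 1hr.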

Inconclusive results are not listed. A structure can be active in one record and inactive in another. Activity calls are given as the source filed them. Unless noted, the call rests on the fitted dose curve.

Chain of Muscarinic acetylcholine receptor M1 (Homo sapiens) (P11229 whole entry, looked up): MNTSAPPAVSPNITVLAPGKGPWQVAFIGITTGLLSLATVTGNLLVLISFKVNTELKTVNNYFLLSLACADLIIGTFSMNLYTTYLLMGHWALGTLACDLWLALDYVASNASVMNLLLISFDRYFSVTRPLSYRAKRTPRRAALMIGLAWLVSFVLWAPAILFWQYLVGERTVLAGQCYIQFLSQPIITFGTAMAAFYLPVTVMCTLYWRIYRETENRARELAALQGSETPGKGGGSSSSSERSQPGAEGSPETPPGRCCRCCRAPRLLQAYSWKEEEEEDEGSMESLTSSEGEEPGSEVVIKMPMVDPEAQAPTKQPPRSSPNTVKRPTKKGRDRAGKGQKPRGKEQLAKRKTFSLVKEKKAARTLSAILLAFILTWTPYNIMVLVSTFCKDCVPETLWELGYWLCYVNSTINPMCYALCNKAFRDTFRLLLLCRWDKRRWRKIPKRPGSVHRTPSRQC
Chain of Beta-2 adrenergic receptor (Homo sapiens) (P07550 whole entry, looked up): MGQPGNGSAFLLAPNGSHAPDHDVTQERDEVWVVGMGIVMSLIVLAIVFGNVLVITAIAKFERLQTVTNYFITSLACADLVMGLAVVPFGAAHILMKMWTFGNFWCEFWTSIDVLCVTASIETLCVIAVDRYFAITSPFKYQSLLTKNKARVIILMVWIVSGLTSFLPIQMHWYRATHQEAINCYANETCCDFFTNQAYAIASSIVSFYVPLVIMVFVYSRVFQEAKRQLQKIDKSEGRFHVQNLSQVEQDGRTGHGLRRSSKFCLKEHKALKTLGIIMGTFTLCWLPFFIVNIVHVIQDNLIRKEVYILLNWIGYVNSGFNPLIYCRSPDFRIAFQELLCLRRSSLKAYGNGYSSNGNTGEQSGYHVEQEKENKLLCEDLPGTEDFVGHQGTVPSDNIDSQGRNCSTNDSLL
Chain of D(2) dopamine receptor (Homo sapiens) (P14416 whole entry, looked up): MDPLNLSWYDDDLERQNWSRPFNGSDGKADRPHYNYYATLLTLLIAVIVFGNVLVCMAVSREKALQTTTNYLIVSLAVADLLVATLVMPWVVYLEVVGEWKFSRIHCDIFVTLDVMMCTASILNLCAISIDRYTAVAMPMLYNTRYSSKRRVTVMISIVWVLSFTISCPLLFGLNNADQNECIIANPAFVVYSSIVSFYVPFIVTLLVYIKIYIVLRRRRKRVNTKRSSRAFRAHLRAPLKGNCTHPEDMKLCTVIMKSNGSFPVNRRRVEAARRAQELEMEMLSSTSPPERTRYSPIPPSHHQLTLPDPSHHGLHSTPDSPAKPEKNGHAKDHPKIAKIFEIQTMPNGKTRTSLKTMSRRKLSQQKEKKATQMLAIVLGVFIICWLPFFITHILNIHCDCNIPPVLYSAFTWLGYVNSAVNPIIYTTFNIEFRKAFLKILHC
Chain of 5-hydroxytryptamine receptor 2A (Homo sapiens) (P28223 whole entry, looked up): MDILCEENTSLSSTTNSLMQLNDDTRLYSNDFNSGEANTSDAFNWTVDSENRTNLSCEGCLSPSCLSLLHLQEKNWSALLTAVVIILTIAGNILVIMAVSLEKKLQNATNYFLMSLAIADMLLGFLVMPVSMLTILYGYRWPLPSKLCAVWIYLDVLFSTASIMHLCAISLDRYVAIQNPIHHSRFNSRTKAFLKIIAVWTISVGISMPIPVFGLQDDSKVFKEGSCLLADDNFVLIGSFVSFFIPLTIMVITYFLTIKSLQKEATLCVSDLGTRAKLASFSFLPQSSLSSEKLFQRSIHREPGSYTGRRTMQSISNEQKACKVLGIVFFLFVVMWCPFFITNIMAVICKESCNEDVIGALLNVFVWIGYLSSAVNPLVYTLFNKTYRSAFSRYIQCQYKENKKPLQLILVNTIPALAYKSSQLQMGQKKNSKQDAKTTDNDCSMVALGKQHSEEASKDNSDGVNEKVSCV

In the case of `CC1(C)CC(=O)CC(C)(C)N1`, the Potency entry in test [1], in test [2], in [3], in test [4], in [5] and in [6] was “inactive” each time. For the same compound, the Potency result in test [7], in test [8], in [9], in test [10], in test [11] and in test [12] was “inactive” each time. Further, the Potency entry in test [13], in [14], in test [15] and in test [16] was “inactive” in each case.
`O=C(O)c1cccnc1Nc1cccc(C(F)(F)F)c1`: the Potency in test [1] was 23.7 µM (active). The Potency entry in [2], in test [3], in test [4], in [17], in test [6] and in [7] was “inactive” in each case. Further, the Potency result in test [18], in test [14], in [15] and in [16] was “inactive” in each case.
On to `O=C1OC2(c3ccccc31)c1ccc(O)c(Br)c1Oc1c2ccc(O)c1Br`, for which the Potency result in [1], in test [17], in test [6], in [7], in [9] and in test [11] was “inactive” throughout. In addition, the Potency in [2] is 13.8 µM (active); in test [3] it was 7.76 µM (active); in test [4] it was 19.5 µM (active); in test [10] it was 1.55 µM (active); in [12] it was 24.5 µM (active); in test [14] it was 68.6 µM (active). Further, in test [15], the Potency was 15.4 µM (active).
With `O=Cc1ccccc1Cl`, the Potency entry in test [1], in test [2], in test [3], in [4], in test [17] and in test [6] was “inactive” in each case. The Potency result in test [7], in test [10], in [11], in test [12], in test [13] and in test [18] was “inactive” each time. Moreover, the Potency entry in test [14], in test [19], in test [15] and in test [16] was “inactive” throughout.
As to `CCCCCCC(O)CCCCCCCCCCC(=O)O` (stereo not drawn), the Potency result in [1], in [2], in test [3], in [4], in [17] and in test [6] was “inactive” each time. Also, the Potency entry in [7], in test [9], in [11], in test [12], in test [13] and in test [14] was “inactive” in each case. The Potency result in [19], in test [15] and in test [16] was “inactive” in each case. Moreover, the Potency in test [10] is 3.9 µM (active) and inactive.
`C#Cc1cccc(Nc2ncnc3cc(OCCOC)c(OCCOC)cc23)c1`: the Potency result in test [1], in test [2], in [3], in [4], in [17] and in [6] was “inactive” each time. Also, the Potency result in test [7], in [10], in test [11], in test [12], in test [19] and in [15] was “inactive” in each case. Besides, in test [16], the Potency entry was “inactive”.
Take `CC/C=C\CCCCCCCCCCOC(C)=O`: the Potency entry in test [1], in [2], in test [3], in [4], in [17] and in test [6] was “inactive” throughout. Further, the Potency result in [7], in [9], in [10], in test [11], in [12] and in [13] was “inactive” each time. Also, the Potency result in test [14], in test [19], in test [15] and in test [16] was “inactive” throughout.
`CCN(CCC#N)c1ccccc1`: the Potency result in test [1], in test [2], in test [3], in [4], in test [17] and in test [6] was “inactive” throughout. Besides, the Potency entry in test [7], in test [9], in test [10], in [11], in test [12] and in test [13] was “inactive” throughout. Moreover, the Potency entry in test [18], in test [14], in test [19], in test [15] and in [16] was “inactive” throughout.
